Assay outcomes: PubChem BioAssay, National Center for Advancing Translational Sciences (NCATS)
BRCT PPI red: BRCT-phosphoprotein interaction inhibition (red fluorophore) | P38398 | BRCT-phosphopeptide binding, red fluorescence polarization | Potency, µM (doses to about 76.9 µM), for inactives: at the highest dose activity change, negative = inhibition, actives largely listed as inhibitors | hit rate 0.03% among 75,000; further: on the % scale 0 is the no-effect control and ±100 the full control effect
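Rhodamine-labelled pBACH1 10-mer (100 nM) bound to BRCT domain (100 nM) at pH 7.3; compounds incubated 12 min room temperature, polarization read. Free peptide defines full inhibition; unlabelled decapeptide titrated as control.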
BRCT PPI green: BRCA1 BRCT-phosphoprotein interaction inhibition. hit rate 0.05% among 75,000. Potency, µM (highest dose often 76.9 µM), without a hit: at the top dose activity change, negative = inhibition, most hits filed as inhibitors. BRCA1 BRCT-phosphopeptide binding, green fluorescence polarization. P38398. AID 875;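 further: potency means the concentration at half of the fitted maximal effect; plate controls were peptide without protein for full effect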
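Fluorescence polarization: His-tagged BRCT (~35 kDa BRCA1 C-terminus, 250 nM) bound to 100 nM fluorescein-labeled phosphorylated 10-aa BACH1 peptide, pH 7.3 phosphate buffer with DTT and Tween 20. Compounds incubated 12 min at room temperature; inhibition read as lowered polarization.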
TsaE inh: inhibitors of E. coli YjeE (TsaE). P0AF67. purified YjeE enzyme, qHTS inhibition assay. hit rate 0.05% among 71,000. Potency, µM. AID 605
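Purified YjeE (10 uM) with BODIPY Texas Red-labeled ADP probe (2 uM); compounds pin-transferred, 15 min at room temperature. Binding inhibition read as decreased fluorescence polarization; ADP titration as control.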
Hsp90 Hop PPI: changes Hsp90-Hop TPR2A binding signal, up or down | hit rate 0.44% among 71,000 | AlphaScreen TPR2A-His6 binding biotin-Hsp90 C-terminal peptide | Potency, µM (highest dose often 57 µM), inactives show top-dose activity change, negative = inhibition; active means well fitted curve in either direction with a large enough effect; inconclusive means small, poorly fitted or top-dose-only effect, or another doubt; further: potency means the concentration at half of the fitted maximal effect; on the % scale 0 is the no-effect control and ±100 the full control effect
Pol III holo inh: DNA polymerase III holoenzyme inhibition | reconstituted DNA polymerase III holoenzyme replication, biochemical | Potency, µM (doses to about 57.1 µM), without a hit: at the top dose activity change, negative = inhibition | hit rate 0.25% among 71,000 | AID 603; further: potency means the concentration at half of the fitted maximal effect; on the % scale 0 is the no-effect control and ±100 the full control effect
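Reconstituted *E. coli* holoenzyme (0.35 nM Pol III, 1 nM beta, 154 nM SSB, 2 nM primase) was preincubated with compound for 15 min at RT. Synthesis on 1.4 nM ssM13Gori ran 35 min, then was stopped with PicoGreen/EDTA and read as dsDNA fluorescence.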
Tau fil binding: binds recombinant human tau filaments; P10636; Potency, µM (highest dose often 57.1 µM), for inactives: at the highest dose activity change, negative = inhibition; AID 596; recombinant tau filaments, thioflavin S fluorescence, 15 h; filaments grown with octadecylsulfate alongside compound; hit rate 2% among 71,000;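 further: potency means the concentration at half of the fitted maximal effect; on the % scale 0 is the no-effect control and ±100 the full control effect; actives lower thioflavin S fluorescence by blocking filaments or displacing dye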
Target sequence (P10636 whole entry, looked up): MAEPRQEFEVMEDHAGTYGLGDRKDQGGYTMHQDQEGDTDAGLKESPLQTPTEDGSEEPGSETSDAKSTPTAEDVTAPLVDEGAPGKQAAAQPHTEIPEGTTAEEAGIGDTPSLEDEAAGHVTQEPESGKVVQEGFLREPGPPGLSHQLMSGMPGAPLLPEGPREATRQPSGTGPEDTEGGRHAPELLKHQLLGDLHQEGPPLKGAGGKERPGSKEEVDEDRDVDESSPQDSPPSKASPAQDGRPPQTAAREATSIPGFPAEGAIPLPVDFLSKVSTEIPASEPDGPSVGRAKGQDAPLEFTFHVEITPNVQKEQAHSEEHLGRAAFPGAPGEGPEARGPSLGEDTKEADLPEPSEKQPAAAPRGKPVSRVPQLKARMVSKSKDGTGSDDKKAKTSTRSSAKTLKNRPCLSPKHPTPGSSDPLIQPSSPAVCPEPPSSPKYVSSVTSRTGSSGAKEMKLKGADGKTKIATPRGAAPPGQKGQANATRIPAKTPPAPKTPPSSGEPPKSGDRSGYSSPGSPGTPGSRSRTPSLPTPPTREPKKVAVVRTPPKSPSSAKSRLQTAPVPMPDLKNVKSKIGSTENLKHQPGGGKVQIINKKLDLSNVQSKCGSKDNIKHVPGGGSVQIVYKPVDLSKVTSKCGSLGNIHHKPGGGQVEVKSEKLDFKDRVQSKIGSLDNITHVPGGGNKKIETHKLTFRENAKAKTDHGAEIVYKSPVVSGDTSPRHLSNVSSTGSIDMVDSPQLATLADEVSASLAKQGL
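Recombinant tau protein (human, 1 uM final) plus 30 uM ODS in HEPES pH 7.4 with NaCl, DTT and thioflavine S. Compound present from the start; fluorescence at 510 nm after 15 h, 37 C.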
Numbers without * were called inactive; i = inactive; ? = inconclusive; nt = no result shown; ! = a repeat was not active; [ ] = remark or other dose. Only some compounds are listed: those with a hit (about 2.4% of all), similar ones and a draw of the others. Unless noted, the call rests on the fitted dose curve; in most records, active means well fitted curve in the direction sought with a large enough effect; inconclusive means small, poorly fitted or top-dose-only effect, or another doubt; inactive means no such curve, though single readings can be large; an effect the other way counts as inactive or inconclusive.

SMILES | BRCT PPI red | BRCT PPI green | TsaE inh | Hsp90 Hop PPI | Pol III holo inh | Tau fil binding
C[C@H](CN(C)C)C(C#N)(c1ccccc1)c1ccccc1 | 0%[15.4 µM] | 0%[15.4 µM] | i | -1%[11 µM] | -8%[11.4 µM] | 2%[11.4 µM]
c1ccc2c(c1)-c1cccc3cccc-2c13 | -2% | -5% | i | 32µM* | -3% | -1%
NCCc1c[nH]c2ccccc12 | -2% | 0%[3.08 µM] | i | -7% | -8% | 3%
CC(C)[C@H]1C(=O)N2CCC[C@@H]2[C@]2(O)O[C@@](NC(=O)[C@H]3C=C4c5cccc6[nH]cc(c56)C[C@H]4N(C)C3)(C(C)C)C(=O)N12 | nt | nt | i | -22% | 2% | 323%
CNc1ccc2oc(C[C@H]3O[C@]4(CC[C@H]3C)O[C@H]([C@H](C)C(=O)c3ccc[nH]3)[C@H](C)C[C@H]4C)nc2c1C(=O)O | 2% | 3% | i | -11% | -6% | 40µM*
CC[n+]1c(-c2ccccc2)c2cc(N)ccc2c2ccc(N)cc21 | ? | ? | 79µM* | -18% | 2µM* | 0.32µM*
CO[C@@H]([CH2][Hg])CN1C(=O)c2ccccc2S1(=O)=O.Cn1c(=O)c2nc[nH]c2n(C)c1=O | 2%[15.4 µM] | 0%[15.4 µM] | i | -2%[11 µM] | -17%[11.4 µM] | -1%[11.4 µM]
CCCC[N+]1(C)[C@@H]2CC(OC(=O)[C@@H](CO)c3ccccc3)C[C@H]1[C@H]1O[C@H]12 (some centres not stated) | -1% | -3% | i | -2% | -4% | -4%
Nc1ccc(N2CCN(Cc3ccccc3Cl)CC2)c(Cl)c1 | 0% | 0% | i | -18% | 7% | 25µM*
CN1CC[C@]2(C)c3cc(O)ccc3N(C)[C@@H]12 | 0%[34.4 µM] | -1%[34.4 µM] | i | -2% | -5% | 32µM*!
COc1ccccc1N1CCN(Cc2ccccc2Cl)CC1 | 1% | -2% | nt | nt | nt | nt
COc1ccc(Cn2c(N)c(C(=O)NCc3ccco3)c3nc4ccccc4nc32)cc1 | -3% | 4% | ? | -10% | -10% | 6.3µM*
CCCCCn1c(N)c(C(=O)NCCN2CCOCC2)c2nc3ccccc3nc21 | -1% | -1% | i | ? | -1% | 55%
C/C=C1\C[C@H](C)[C@](O)(CO)C(=O)OCC2=CCN3CC[C@@H](OC1=O)[C@@H]23 | nt | nt | i | -7% | 2% | -22%
O=C(O)c1ccccc1-c1c2cc(Br)c(=O)cc-2oc2[c]([Hg])c(O)c(Br)cc12 | 1.6µM* | 0.79µM* | i | -8%[26 µM] | i | i
N#CC(C#N)=Cc1cc(O)c(O)c(O)c1 | -1% | -2% | i | 7.9µM* | -11% | 10%
Brc1ccc(Oc2ccc(Br)cc2Br)c(Br)c1 | -2% | -6% | i | 32µM* | 11% | 8%
CC1=NN(c2ccccc2)C(=O)[C@@H]1N=Nc1ccc([As](=O)(O)O)c(O)c1 | 0%[15.4 µM] | 4%[15.4 µM] | i | -9%[11 µM] | -13%[11.4 µM] | 3.2µM*
O=S(=O)(O)/C(=C\c1ccccc1)c1ccccc1 (tested in a mixture with another compound) | 2%[15.4 µM] | 1%[15.4 µM] | i | 2%[11 µM] | -11%[11.4 µM] | 13%[11.4 µM]
NC(=O)CN1C[C@@H](O)CC1=O | -2% | -3% | i | -8% | -10% | -7%
CN1Cc2ccccc2[C@@H]2c3cccc4[nH]cc(c34)C[C@H]21 | -2% | 2% | i | -26% | -22% | 25µM*
O=C1N[C@@]2(CN3CCC2CC3)C(=O)N1CN(Cc1ccccc1)c1ccccc1 | -1%[15.4 µM] | -1%[15.4 µM] | i | 3%[11 µM] | -12%[11.4 µM] | 3%[11.4 µM]
C[C@H](N[C@@H](C)CCc1ccccc1)[C@H](O)c1ccc(O)cc1 | -1% | -2% | i | -1% | -4% | -11%
COC[C@@H]1OC(=O)c2coc3c2[C@]1(C)C1=C(C3=O)[C@H]2CCC(=O)[C@]2(C)C[C@@H]1OC(C)=O | nt | nt | i | -9% | 8% | 38%
Cc1ccc2c(c1N)C(=O)c1ccccc1C2=O | -3% | 4% | i | -20% | -14% | 4µM*
CC(=O)[O-].CC(=O)[O-].O.O.[Cd+2] | 0% | 0% | ? | -3% | 0.25µM* | 7%
